In PubChem BioAssay (EPA / NIEHS) one finds outcome and AC50 data, which are given here for 5 compounds.

Results filed as inconclusive are left out. Some structures have more than one record in an assay (separate samples or runs), and their calls can disagree. Active and inactive are the calls of the source. How the source made its calls, unless noted: active means hit-call score of the fitted dose curve at least 0.9, where 1 is the maximum; inactive means score below 0.9.

Experiment [1] can be described thus: ATG_TAL_CIS: Attagene CIS-FACTORIAL HepG2 Assay for human TAL Basal Promoter (AID 2282966).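 Further: background control endpoint measuring basal TAL promoter reporter mRNA not a specific factor.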 As to conditions: HepG2 Attagene cis-factorial TAL promoter reporter; actives raise or lower the signal. The essentials: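 Fluorescence of labelled reporter cDNA fragments, resolved by capillary electrophoresis, gave the readout. Human HepG2 liver cells carried transiently transfected cis-element reporter units and were treated for 24 hours; activity was fitted bidirectionally against DMSO.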

The nature of experiment [2]: ATG_TGFb_CIS: Attagene CIS-FACTORIAL HepG2 Assay for human Transforming Growth Factor (TGF) (AID 2282967). The note with it: HepG2 Attagene CIS TGFb reporter, mRNA transcription; actives raise or lower the signal. In outline: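 Readout: fluorescently labeled reporter cDNA fragments resolved by capillary electrophoresis after RT-PCR. Transfected HepG2 cells dosed for 24 h; endogenous TF activity at TGFB1-linked cis element; gain or loss fitted relative to DMSO.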

Experiment [3] can be described thus: ATG_VDRE_CIS: Attagene CIS-FACTORIAL HepG2 Assay for human Vitamin D Receptor Element (VDRE) (AID 2282968). The note with it: HepG2 VDRE cis-reporter transcription, actives raise or lower the signal. The essentials:
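RT-PCR/CE readout of reporter mRNA; HepG2, transient transfection, 24 h dosing; DMSO baseline; bidirectional analysis.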

In experiment [4] the target is X-box-binding protein 1 (Homo sapiens) (UniProt P17861). In words: ATG_Xbp1_CIS: Attagene CIS-FACTORIAL HepG2 Assay for human X-box Binding Protein 1 (XBP1) (AID 2282972). The note with it: HepG2 XBP1 cis-element reporter, Attagene multiplex; actives raise or lower the signal. In outline:
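HepG2 cells transiently transfected with multiple cis-element reporter units report endogenous TF activity; 24 h exposure, then reporter mRNA measured by RT-PCR, 6-FAM labelling, HpaI digestion and capillary electrophoresis. Bidirectional fitting versus DMSO.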

Experiment [5] in a line: ATG_M_19_TRANS: Attagene TRANS-FACTORIAL HepG2 Assay for M19 Transcription Factor (Internal Marker) (AID 2282974; active means hit-call score of the fitted dose curve at least 0.9, where 1 is the maximum). As to conditions: HepG2 Attagene TRANS-FACTORIAL M19 internal marker reporter. The essentials:
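24 h chemical exposure of transiently transfected HepG2 (MRTU library). RNA → oligo(dT) RT → PCR → 6-FAM labelling → HpaI cut → CE fluorescence. Positive-direction fit vs DMSO baseline; background internal-marker readout.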

In experiment [6] the target is Glucocorticoid receptor (Homo sapiens) (UniProt P04150). In words: ATG_GR_TRANS: Attagene TRANS-FACTORIAL HepG2 Assay for human Glucocorticoid Receptor (GR) (AID 2282978; active means hit-call score of the fitted dose curve at least 0.9, where 1 is the maximum;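 further: activators score as hits since higher reporter transcript over DMSO is fitted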). The note with it: HepG2 Attagene TRANS GR reporter, mRNA transcription. The essentials: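 Transient MRTU transfection of HepG2 (GAL4-UAS reporters, exogenous NR-GAL4 chimeras), 24 h dosing. Readout: reporter transcript via RT-PCR + capillary electrophoresis fluorescence. Positive direction vs DMSO baseline.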

Experiment [7] concerns the target Bile acid receptor (Homo sapiens) (UniProt Q96RI1). In words: ATG_FXR_TRANS: Attagene TRANS-FACTORIAL HepG2 Assay for Farnesoid X Receptor (FXR) (AID 2282979; active means hit-call score of the fitted dose curve at least 0.9, where 1 is the maximum;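 further: hits raise reporter mRNA above DMSO so AC50 marks FXR activation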). The note with it: HepG2 Attagene TRANS FXR-GAL4 reporter transcription. In outline: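 Transient transfection of HepG2 with multiplexed GAL4-UAS reporter units; exogenous FXR-GAL4 chimera. Dose 24 h → TriZol RNA → oligo(dT) RT → PCR, 6-FAM primer extension, HpaI cut → CE. Gain vs DMSO.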

The nature of experiment [8]: ATG_M_06_TRANS: Attagene TRANS-FACTORIAL HepG2 Assay for M06 Transcription Factor (Internal Marker) (AID 2282983; active means hit-call score of the fitted dose curve at least 0.9, where 1 is the maximum). The note with it: HepG2 Attagene TRANS M06 internal marker reporter. In outline:
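Transfect HepG2 with MRTUs → dose compounds 24 h → isolate RNA, oligo(dT) RT → PCR with reporter primers → 6-FAM primer extension → HpaI digest → CE fragment analysis. Positive direction vs DMSO.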

A short description of experiment [9]: ATG_M_32_TRANS: Attagene TRANS-FACTORIAL HepG2 Assay for M32 Transcription Factor (Internal Marker) (AID 2282984; active means hit-call score of the fitted dose curve at least 0.9, where 1 is the maximum;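 further: transcript level of a background control reporter unit measured by RT-PCR and capillary electrophoresis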). The note with it: HepG2 Attagene TRANS M32 internal marker reporter. In outline: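 Human hepatoma HepG2, transient MRTU transfection, 24 h treatment. RNA → RT-PCR → fluorescent primer extension → HpaI digest (2 h, 37 C) → CE. Positive-direction fit vs DMSO.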

The target of experiment [10] is Nuclear receptor subfamily 4 group A member 2 (Homo sapiens) (UniProt P43354). Briefly: ATG_NURR1_TRANS: Attagene TRANS-FACTORIAL HepG2 Assay for human Nuclear Receptor Related Protein 1 (NURR1) (AID 2282985; active means hit-call score of the fitted dose curve at least 0.9, where 1 is the maximum). The note with it: HepG2 Attagene TRANS reporter, mRNA readout. The essentials:
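After 24 h chemical dosing, total RNA from transiently transfected HepG2 cells was reverse-transcribed and reporter cDNA PCR-amplified, FAM-labelled and analysed by capillary electrophoresis. Activity fitted in positive direction, DMSO as negative control.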

Experiment [11] deals with Transcriptional activator Myb (Homo sapiens) (UniProt P10242). Briefly: ATG_Myb_CIS: Attagene CIS-FACTORIAL HepG2 Assay for human Myeloblastosis (Myb) Proto-Oncogene Transcription Factor (AID 2282986). The note with it: HepG2 Attagene CIS-FACTORIAL Myb reporter transcription; actives raise or lower the signal. The essentials: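 HepG2, transient MRTU transfection (cis-element promoters, endogenous TF activity), 24 h compound exposure. Readout: reporter mRNA via RT-PCR, 6-FAM labeling, HpaI digest, capillary electrophoresis. Gain/loss fit vs DMSO.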
Sequence of Transcriptional activator Myb (Homo sapiens) (P10242 whole entry, looked up): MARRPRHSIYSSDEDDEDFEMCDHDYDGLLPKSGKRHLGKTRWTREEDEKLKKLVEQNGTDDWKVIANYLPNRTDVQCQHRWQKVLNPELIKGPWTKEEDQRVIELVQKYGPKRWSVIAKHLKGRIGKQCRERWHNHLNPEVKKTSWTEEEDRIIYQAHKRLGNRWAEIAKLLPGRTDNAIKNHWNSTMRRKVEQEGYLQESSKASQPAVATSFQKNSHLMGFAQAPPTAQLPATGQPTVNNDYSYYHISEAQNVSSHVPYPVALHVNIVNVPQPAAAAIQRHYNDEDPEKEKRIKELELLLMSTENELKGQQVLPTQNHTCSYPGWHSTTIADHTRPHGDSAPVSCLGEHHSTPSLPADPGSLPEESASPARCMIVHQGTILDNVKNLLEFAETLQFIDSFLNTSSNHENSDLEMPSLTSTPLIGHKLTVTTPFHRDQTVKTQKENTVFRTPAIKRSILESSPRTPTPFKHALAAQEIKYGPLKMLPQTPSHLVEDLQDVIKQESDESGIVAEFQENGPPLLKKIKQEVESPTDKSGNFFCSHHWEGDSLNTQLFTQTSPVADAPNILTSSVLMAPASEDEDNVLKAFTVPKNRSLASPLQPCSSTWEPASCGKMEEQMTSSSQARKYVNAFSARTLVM

Experiment [12] has as its target Nuclear respiratory factor 1 (Homo sapiens) (UniProt Q16656). In words: ATG_NRF1_CIS: Attagene CIS-FACTORIAL HepG2 Assay for human Nuclear Respiratory Factor 1 (NRF1) Orphan Gene (AID 2282987). The note with it: HepG2 NRF1 cis-element reporter, Attagene multiplex; actives raise or lower the signal. In outline:
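Endogenous NRF1-driven reporter transcription measured in transiently transfected human HepG2 liver cells. Readout: reporter mRNA by RT-PCR and capillary electrophoresis with fluorescence detection, 24 h post-dosing. Gain or loss of signal fitted relative to DMSO baseline.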

A short description of experiment [13]: ATG_NFI_CIS: Attagene CIS-FACTORIAL HepG2 Assay for human Nuclear Factor I (NFI) (AID 2282989). As to conditions: HepG2 cis-regulatory reporter, NFI response element transcription; actives raise or lower the signal. The essentials:
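Read-out: reporter mRNA via RT-PCR plus capillary electrophoresis with fluorescence detection. Transiently transfected HepG2 (endogenous TF activity on cis promoters), 24 h compound exposure; gain or loss of signal fitted against DMSO.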

Experiment [14] addresses Myc proto-oncogene protein (Homo sapiens) (UniProt P01106). Briefly: ATG_Myc_CIS: Attagene CIS-FACTORIAL HepG2 Assay for human Myelocytomatosis (Myc) Proto-Oncogene Transcription Factor (AID 2282990). As to conditions: HepG2, Attagene cis-reporter transcription factor activity; actives raise or lower the signal. The essentials:
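HepG2 cells transiently transfected with multiple cis-promoter-driven reporter transcription units, so endogenous TF activity is read. After 24 h compound exposure, reporter mRNA was quantified by RT-PCR, 6-FAM labelling, HpaI digestion and capillary electrophoresis; bidirectional fit versus DMSO.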

Experiment [15] addresses Nuclear receptor subfamily 1 group I member 3 (Homo sapiens) (UniProt Q14994). In words: ATG_CAR_TRANS: Attagene TRANS-FACTORIAL HepG2 Assay for human Constitutive Androstane Receptor (CAR) (AID 2282969; active means hit-call score of the fitted dose curve at least 0.9, where 1 is the maximum;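 further: activators raise reporter mRNA above DMSO so AC50 marks induction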). The note with it: HepG2 Attagene TRANS-FACTORIAL CAR reporter. The essentials:
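HepG2 cells transiently transfected with multiplexed GAL4-UAS reporter units expressing chimeric NR-Gal4 proteins; compound exposure 24 h. Reporter mRNA measured by RT-PCR, 6-FAM labelling, HpaI digestion and capillary electrophoresis; gain-of-signal fitted against DMSO baseline.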

Experiment [16] concerns the target Estrogen receptor (Homo sapiens) (UniProt P03372). Briefly: ATG_ERa_TRANS: Attagene TRANS-FACTORIAL HepG2 Assay for human Estrogen Receptor alpha (ERa) (AID 2282970; active means hit-call score of the fitted dose curve at least 0.9, where 1 is the maximum). The note with it: HepG2 Attagene TRANS ERa GAL4 reporter, mRNA. In outline: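 Human liver HepG2, transient transfection of multiple GAL4-UAS reporter units; TRANS format (exogenous NR-Gal4 chimera). 24 h dosing. Readout: reporter mRNA, RT-PCR, 6-FAM primer extension, HpaI digest, capillary electrophoresis. Positive direction vs DMSO.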

The target of experiment [17] is Oxysterols receptor LXR-alpha (Homo sapiens) (UniProt Q13133). In words: ATG_LXRa_TRANS: Attagene TRANS-FACTORIAL HepG2 Assay for human Liver X Receptor alpha (LXRa) (AID 2282980; active means hit-call score of the fitted dose curve at least 0.9, where 1 is the maximum). The note with it: HepG2 Attagene TRANS reporter, LXRa transactivation. The essentials: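 Transfect HepG2 with GAL4-UAS multiplex reporter constructs (TRANS format, chimeric receptor-GAL4); treat 24 h; extract RNA, reverse-transcribe, PCR-amplify, FAM-label, HpaI-digest; resolve fragments by capillary electrophoresis. Upward response vs DMSO.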
Sequence of Oxysterols receptor LXR-alpha (Homo sapiens) (Q13133 whole entry, looked up, the tested form may be a part): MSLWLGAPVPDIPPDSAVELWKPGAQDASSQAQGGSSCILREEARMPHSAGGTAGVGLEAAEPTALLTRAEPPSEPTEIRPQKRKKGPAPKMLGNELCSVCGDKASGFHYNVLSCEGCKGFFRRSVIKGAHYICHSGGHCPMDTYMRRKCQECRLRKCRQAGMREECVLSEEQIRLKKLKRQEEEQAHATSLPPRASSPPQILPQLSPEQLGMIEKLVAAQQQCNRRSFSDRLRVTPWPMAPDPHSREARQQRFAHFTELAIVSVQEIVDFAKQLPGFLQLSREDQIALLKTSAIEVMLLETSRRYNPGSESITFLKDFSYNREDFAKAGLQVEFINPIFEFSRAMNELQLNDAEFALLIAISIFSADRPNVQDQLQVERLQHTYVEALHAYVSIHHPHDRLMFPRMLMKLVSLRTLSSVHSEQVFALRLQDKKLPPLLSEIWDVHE

Experiment [18] concerns the target Oxysterols receptor LXR-beta (Homo sapiens) (UniProt P55055). Briefly: ATG_LXRb_TRANS: Attagene TRANS-FACTORIAL HepG2 Assay for human Liver X Receptor beta (LXRb) (AID 2282981; active means hit-call score of the fitted dose curve at least 0.9, where 1 is the maximum). As to conditions: HepG2 Attagene TRANS GAL4-LXRb reporter, mRNA. The essentials:
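In this TRANS format, exogenous chimeric NR-Gal4 protein activity, not endogenous factors, drives reporter expression in transfected human HepG2 cells. Exposure lasted 24 h; reporter mRNA was read by fluorescent capillary electrophoresis.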

For experiment [19], the target named is Hepatocyte nuclear factor 4-alpha (Homo sapiens) (UniProt P41235). In words: ATG_HNF4a_TRANS: Attagene TRANS-FACTORIAL HepG2 Assay for human Hepatocyte Nuclear Factor 4 alpha (HNF4a) (AID 2282982; active means hit-call score of the fitted dose curve at least 0.9, where 1 is the maximum). The note with it: HepG2 HNF4a transactivation reporter, mRNA readout. The essentials: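 Cells used were human HepG2, transiently carrying GAL4-UAS reporter units read out against exogenous NR-GAL4 chimeras. Reporter transcript levels after 24 h dosing were quantified by fluorescent RT-PCR and capillary electrophoresis.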
Sequence of Hepatocyte nuclear factor 4-alpha (Homo sapiens) (P41235 whole entry, looked up, the tested form may be a part): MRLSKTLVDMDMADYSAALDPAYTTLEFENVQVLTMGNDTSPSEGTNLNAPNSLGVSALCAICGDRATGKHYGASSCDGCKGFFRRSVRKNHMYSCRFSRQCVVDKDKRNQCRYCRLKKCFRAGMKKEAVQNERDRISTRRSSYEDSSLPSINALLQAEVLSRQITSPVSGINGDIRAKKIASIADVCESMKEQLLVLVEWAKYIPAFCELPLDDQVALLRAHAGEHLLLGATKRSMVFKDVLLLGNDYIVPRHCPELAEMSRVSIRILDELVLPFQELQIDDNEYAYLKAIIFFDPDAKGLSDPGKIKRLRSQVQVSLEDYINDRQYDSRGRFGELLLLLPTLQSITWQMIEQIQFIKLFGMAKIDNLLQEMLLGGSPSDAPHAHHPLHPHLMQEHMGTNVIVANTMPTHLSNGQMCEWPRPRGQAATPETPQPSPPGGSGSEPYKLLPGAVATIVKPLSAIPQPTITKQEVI

Sequence of X-box-binding protein 1 (Homo sapiens) (P17861 whole entry, looked up): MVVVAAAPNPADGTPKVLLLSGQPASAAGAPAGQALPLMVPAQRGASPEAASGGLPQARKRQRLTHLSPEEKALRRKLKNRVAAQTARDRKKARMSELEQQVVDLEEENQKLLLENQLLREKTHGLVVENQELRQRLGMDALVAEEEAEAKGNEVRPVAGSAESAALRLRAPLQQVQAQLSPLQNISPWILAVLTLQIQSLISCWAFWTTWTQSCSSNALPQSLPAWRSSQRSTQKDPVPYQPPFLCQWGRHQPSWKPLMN
Sequence of Nuclear receptor subfamily 4 group A member 2 (Homo sapiens) (P43354 whole entry, looked up): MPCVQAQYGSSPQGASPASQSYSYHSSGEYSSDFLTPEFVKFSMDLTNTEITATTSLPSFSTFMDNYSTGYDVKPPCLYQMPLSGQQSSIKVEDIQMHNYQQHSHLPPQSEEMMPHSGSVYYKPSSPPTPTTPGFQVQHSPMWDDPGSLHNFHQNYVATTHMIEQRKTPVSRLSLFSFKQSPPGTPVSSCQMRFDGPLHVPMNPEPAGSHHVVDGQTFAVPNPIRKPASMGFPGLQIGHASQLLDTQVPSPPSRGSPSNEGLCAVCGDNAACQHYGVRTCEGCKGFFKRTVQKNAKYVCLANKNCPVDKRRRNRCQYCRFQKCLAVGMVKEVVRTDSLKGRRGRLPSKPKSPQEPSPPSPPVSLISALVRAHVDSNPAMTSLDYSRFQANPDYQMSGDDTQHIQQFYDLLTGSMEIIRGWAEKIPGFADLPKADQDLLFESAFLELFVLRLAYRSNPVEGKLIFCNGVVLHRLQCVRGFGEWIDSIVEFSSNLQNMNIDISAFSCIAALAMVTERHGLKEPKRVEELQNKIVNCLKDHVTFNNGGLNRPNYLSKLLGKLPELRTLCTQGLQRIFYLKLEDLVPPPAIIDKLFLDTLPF
Sequence of Nuclear respiratory factor 1 (Homo sapiens) (Q16656 whole entry, looked up): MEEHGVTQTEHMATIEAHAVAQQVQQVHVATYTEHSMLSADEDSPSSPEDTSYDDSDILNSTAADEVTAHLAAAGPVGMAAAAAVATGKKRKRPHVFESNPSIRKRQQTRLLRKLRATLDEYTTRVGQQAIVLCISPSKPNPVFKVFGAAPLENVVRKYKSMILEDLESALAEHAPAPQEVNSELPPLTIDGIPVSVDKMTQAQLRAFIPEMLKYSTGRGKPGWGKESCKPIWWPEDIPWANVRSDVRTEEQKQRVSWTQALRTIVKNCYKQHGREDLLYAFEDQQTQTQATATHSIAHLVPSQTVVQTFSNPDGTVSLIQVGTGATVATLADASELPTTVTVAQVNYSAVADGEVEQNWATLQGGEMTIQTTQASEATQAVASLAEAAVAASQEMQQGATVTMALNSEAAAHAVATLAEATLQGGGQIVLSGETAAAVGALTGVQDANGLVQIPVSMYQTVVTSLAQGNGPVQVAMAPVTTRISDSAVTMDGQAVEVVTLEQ
Sequence of Bile acid receptor (Homo sapiens) (Q96RI1 whole entry, looked up, the tested form may be a part): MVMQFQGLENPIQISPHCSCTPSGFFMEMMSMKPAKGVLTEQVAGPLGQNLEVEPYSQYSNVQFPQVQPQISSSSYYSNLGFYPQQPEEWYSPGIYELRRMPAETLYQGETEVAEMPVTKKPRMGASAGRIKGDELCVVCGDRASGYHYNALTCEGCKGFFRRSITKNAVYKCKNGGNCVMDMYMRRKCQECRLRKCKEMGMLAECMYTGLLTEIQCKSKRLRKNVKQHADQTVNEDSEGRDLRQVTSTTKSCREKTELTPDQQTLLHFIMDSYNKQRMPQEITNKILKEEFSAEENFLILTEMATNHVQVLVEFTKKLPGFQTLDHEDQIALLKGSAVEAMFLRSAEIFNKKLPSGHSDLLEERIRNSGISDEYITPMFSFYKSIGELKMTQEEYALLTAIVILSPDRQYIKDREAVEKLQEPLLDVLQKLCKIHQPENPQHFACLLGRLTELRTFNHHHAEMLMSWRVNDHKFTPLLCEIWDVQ
Sequence of Myc proto-oncogene protein (Homo sapiens) (P01106 whole entry, looked up): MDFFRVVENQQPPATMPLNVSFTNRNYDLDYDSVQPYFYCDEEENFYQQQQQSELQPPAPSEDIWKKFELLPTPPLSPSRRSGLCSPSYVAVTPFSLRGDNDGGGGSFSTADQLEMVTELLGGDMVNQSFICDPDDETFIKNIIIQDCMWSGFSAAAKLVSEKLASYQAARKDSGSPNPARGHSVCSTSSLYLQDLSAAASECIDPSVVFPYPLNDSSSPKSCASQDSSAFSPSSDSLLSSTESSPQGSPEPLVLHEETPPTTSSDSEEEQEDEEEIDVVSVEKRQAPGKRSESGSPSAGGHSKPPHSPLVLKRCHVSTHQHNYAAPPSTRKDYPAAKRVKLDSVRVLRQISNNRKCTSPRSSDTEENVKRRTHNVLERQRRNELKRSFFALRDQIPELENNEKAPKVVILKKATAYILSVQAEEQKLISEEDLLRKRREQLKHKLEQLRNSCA
Sequence of Estrogen receptor (Homo sapiens) (P03372 whole entry, looked up, the tested form may be a part): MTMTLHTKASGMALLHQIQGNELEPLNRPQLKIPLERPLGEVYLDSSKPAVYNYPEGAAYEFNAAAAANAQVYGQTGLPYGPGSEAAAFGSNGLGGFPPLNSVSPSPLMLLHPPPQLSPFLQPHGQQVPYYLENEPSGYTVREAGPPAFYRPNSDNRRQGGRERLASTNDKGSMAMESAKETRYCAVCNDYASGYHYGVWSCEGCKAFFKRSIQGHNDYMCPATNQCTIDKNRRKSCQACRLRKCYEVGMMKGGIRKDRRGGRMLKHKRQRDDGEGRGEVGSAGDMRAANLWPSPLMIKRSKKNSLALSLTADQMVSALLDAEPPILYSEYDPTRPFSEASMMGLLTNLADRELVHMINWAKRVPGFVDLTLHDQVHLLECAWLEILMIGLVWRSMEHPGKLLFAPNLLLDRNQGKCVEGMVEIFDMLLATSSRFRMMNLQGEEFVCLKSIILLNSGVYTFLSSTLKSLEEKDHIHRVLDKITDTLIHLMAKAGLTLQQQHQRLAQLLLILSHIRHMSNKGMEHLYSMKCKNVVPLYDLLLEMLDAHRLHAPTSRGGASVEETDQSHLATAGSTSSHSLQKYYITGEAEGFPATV
Sequence of Nuclear receptor subfamily 1 group I member 3 (Homo sapiens) (Q14994 whole entry, looked up, the tested form may be a part): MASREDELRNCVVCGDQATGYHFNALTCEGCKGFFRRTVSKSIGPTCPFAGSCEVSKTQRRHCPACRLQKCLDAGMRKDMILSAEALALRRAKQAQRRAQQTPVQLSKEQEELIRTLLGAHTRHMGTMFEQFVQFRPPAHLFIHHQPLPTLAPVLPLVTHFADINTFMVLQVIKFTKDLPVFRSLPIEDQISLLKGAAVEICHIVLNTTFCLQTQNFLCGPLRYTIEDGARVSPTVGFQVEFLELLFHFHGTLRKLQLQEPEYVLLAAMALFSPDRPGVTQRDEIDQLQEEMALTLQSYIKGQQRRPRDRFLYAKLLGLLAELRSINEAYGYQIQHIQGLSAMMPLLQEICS

On to `O=C(Oc1ccccc1)c1cccc(C(=O)Oc2ccccc2)c1`, for which the outcome in [1], in [2], in experiment [3], in experiment [4], in [5] and in experiment [6] was inactive. For the same compound, the outcome in [7], in [8], in experiment [9], in experiment [10], in experiment [11] and in experiment [12] was inactive. Further, the call in [13] and in experiment [14] was inactive.
For `O=C(NS(=O)(=O)/C=C/c1cccs1)c1ccc(F)cc1Br`, the compound was called inactive in experiment [1], in [2], in experiment [15], in experiment [16], in experiment [4] and in experiment [5]. Moreover, the outcome in experiment [17], in experiment [9], in [11], in experiment [12], in experiment [13] and in experiment [14] was inactive.
As a reminder, the AC50 is the midpoint of the concentration-response curve, whichever way the signal moves. On to `O=C(O)c1cccnc1`, for which the outcome in experiment [1], in experiment [2], in experiment [15], in experiment [4], in experiment [5] and in experiment [7] was inactive. For the same compound, the call in [8], in experiment [9], in experiment [10], in experiment [11], in experiment [12] and in [13] was inactive. In addition, in experiment [14], the call was inactive. The half-maximal activity concentration (AC50) in experiment [4] is 25.2 µM (active).
Consider `CC(=O)CC(c1ccccc1)c1c(O)c2ccccc2oc1=O` (stereo unspecified), for which the call in [1], in experiment [2], in experiment [3], in [4], in [5] and in experiment [17] was inactive. In addition, the compound was classed as inactive in experiment [18], in experiment [8], in [9], in [10], in [11] and in [12]. For the same compound, the outcome in experiment [13] and in experiment [14] was inactive.
Regarding `CC1(C)C(=O)NC(=O)N1CO`, the compound was called inactive in experiment [1], in [2], in experiment [4], in experiment [5], in experiment [6] and in experiment [19]. In addition, the call in [10], in experiment [11], in experiment [12], in experiment [13] and in experiment [14] was inactive. The AC50 in [16] is 123 µM (active).
